Bioassay records deposited in PubChem BioAssay by several laboratories.
Compounds with a hit are over-represented: about 1.9% of the library has one in this group of screens.
IEC-6 cytotox: counter-screen for KLF5 inhibitors: cytotoxicity in IEC-6 cells; 290,000 tested, 0.78% active; IEC-6 cytotoxicity, luminescence viability; inhibition, % at 5 µM;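 further: 0% = plate median of test compound wells and 100% = cytotoxic reference compound wells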
Ba/F3 V617F tox: lowers viability of Ba/F3 cells expressing EpoR and JAK2V617F; inhibition, % at 5.6 µM; AID 1446; 220,000 tested, 1.1% active; ATP luminescence;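 active means inhibition above the campaign mean plus 3 SD over all tested compounds, cut at about 24% in these data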;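 further: cytokine-independent growth of Ba/F3 cells driven by EpoR plus mutant JAK2; 0% = DMSO-treated cells and 100% = JAK inhibitor I control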
KLF5 inh: suppresses KLF5 promoter-driven expression; DLD-1 KLF5 promoter-luciferase reporter, luminescence; inhibition, % at 5 µM; 290,000 tested, 0.23% active; AID 1700;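 active means inhibition above a per-plate limit of that plate's mean compound inhibition plus 3 SD, cut at about 60% in these data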;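 further: 0% = DMSO wells and 100% = LY294002 at 200 µM; higher means less KLF5 promoter-driven luciferase light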
APP transl inh: APP translation inhibition. 190,000 tested, 0.82% active. inhibition, % at 2 µM. SH-SY5Y APP 5'UTR-luciferase reporter, luminescence;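 active means inhibition above a set limit, derived from the sample mean plus 3 SD, cut at about 45% in these data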
BaF3 parental: counter-screen for JAK2V617F inhibitors: parental Ba/F3 viability inhibitors; 220,000 tested, 1.1% active; inhibition, % at 5.6 µM; CellTiter-Glo ATP luminescence; AID 1486;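 active means inhibition above a per-campaign cutoff, the mean inhibition of all tested compounds plus 3 SD, cut at about 27% in these data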;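 further: 0% = DMSO wells and 100% = JAK Inhibitor I control wells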
IEC-6 tox confirm: IEC-6 cytotoxicity, confirmation assay | shares compounds with IEC-6 cytotox | IEC-6 rat intestinal epithelial viability, luminescence | inhibition, % at 5 µM | 1,900 tested, 63% active | AID 1907;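 further: 0% = vehicle and 100% = reference cytotoxic drug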
Starred values were filed as active, the others as inactive; . = no result shown. Unless noted, no stated cut-off is given here; in the data, active means inhibition above about 22%; inactive means the rest.

SMILES | IEC-6 cytotox | Ba/F3 V617F tox | KLF5 inh | APP transl inh | BaF3 parental | IEC-6 tox confirm
Cc1cccc(NC2=NC(C)(C)N=C(N)N2)c1 | 77.0* | 98.9* | 20.0 | 4.4 | 101.1* | 70.2*
CCCc1cc(=O)[nH]c(SCC(=O)N(C)CC(=O)Nc2ccccc2CC)n1 | -2.9 | 1.2 | -4.8 | 0.4 | 4.8 | .
COc1ccccc1-c1cc(C(=O)N2CCOCC2)no1 | -0.1 | . | -136.5 | . | . | .
COc1ccc(Nc2nnc(SCc3cn4c(C)cccc4n3)s2)cc1 | 22.2* | -1.4 | -11.8 | -20.5 | 5.7 | 2.2
Cc1nc2ccccn2c1C(=O)NC1CCCc2ccccc21 (stereo unspecified) | -1.0 | 0.1 | -6.1 | 0.1 | 6.8 | .
O=C(c1ccccc1)c1c2c(cc3sc4ccccc4[n+]13)-c1cccc3cccc-2c13 | 39.1* | 85.8* | -9.4 | -35.9 | 68.3* | 17.8
CN(C)CC(CCC(CN(C)C)C(O)(c1ccccc1)c1ccccc1)C(O)(c1ccccc1)c1ccccc1 (stereo unspecified) | 44.8* | . | 1.8 | . | . | 42.1*
COc1ccc(OC)c(C(=O)c2ccc(C(=O)c3cc(OC)ccc3OC)cc2)c1 | 1.6 | -4.2 | -37.7 | -1.1 | 0.2 | .
COc1ccc(-c2onc3ccc(Br)cc23)cc1 | -4.2 | -0.2 | 7.3 | -22.1 | 5.5 | .
Cc1cccc(C(=O)NC2CCN(S(=O)(=O)c3ccccc3)CC2)c1 | 0.2 | -0.2 | -5.1 | 5.9 | 3.4 | .
C=CCOc1ccc(C(c2c(C)n(C)n(-c3ccccc3)c2=O)c2c(C)n(C)n(-c3ccccc3)c2=O)cc1 | -4.5 | . | -27.1 | . | . | .
CS(=O)(=O)N1CCN(c2ccc(NC(=O)c3ccc([N+](=O)[O-])o3)cc2)CC1 | 24.6* | 5.8 | -21.3 | 65.6* | -7.4 | 56.3*
CN1C2CCC1/C(=C\c1ccccc1F)C(=O)/C2=C/c1ccccc1F | 32.8* | 17.4 | -23.5 | 0.0 | 3.7 | -0.3
CC(C)(C)NC(=O)COC(=O)c1ccccc1Nc1ccc(SC(F)F)cc1 | 37.9* | -1.0 | -69.5 | -3.8 | 3.8 | 31.1*
COCCN(C(=O)CCC(=O)Nc1ccccn1)C(C(=O)NCCC(C)C)c1ccc(F)cc1 (stereo unspecified) | -1.9 | . | -0.8 | . | . | .
Cn1cc([N+](=O)[O-])c(C(=O)Nc2nc(-c3ccc(Cl)cc3)cs2)n1 | 36.6* | 4.5 | 2.4 | 95.9* | 28.3* | 56.4*
CCOc1cc(-c2nc3ccccc3s2)ccc1O | 1.5 | 3.9 | -54.6 | . | 0.4 | .
Cc1nc2ncccn2c1-c1csc(Nc2ccc(O)cc2)n1 | 25.0* | 82.4* | -80.0 | 12.8 | 77.4* | 6.8
COc1ccc2cc1Oc1ccc(cc1)CC1c3c(cc(OC)c4c3Oc3cc5c(cc3O4)CCNC5C2)CCN1C (stereo unspecified) | 44.8* | -0.8 | -9.7 | . | 0.6 | 8.5
C/C(=N/Nc1ccc([N+](=O)[O-])cc1)c1c[nH]c2ccccc12 | 24.3* | . | -19.6 | . | . | 22.4*
CCOc1cc(N2CCOCC2)c(OCC)cc1NS(=O)(=O)c1ccc(Cl)s1 | 56.9* | 17.0 | 21.3 | 26.1 | 54.7* | 58.2*
COc1ccc(NC2=C(NC(C)=O)C(=O)c3ccccc3C2=O)cc1 | 43.5* | . | -12.8 | . | . | 13.8
C(=N\Nc1nc(Nc2ccccc2)nc(N2CCOCC2)n1)/c1c[nH]c2ccccc12 | 85.6* | 78.1* | -34.0 | 21.4 | 66.7* | 97.2*
COc1cc(/C=N/Nc2nc(C)nc3c2cnn3-c2ccccc2)ccc1O | 31.6* | 45.5* | 11.0 | 50.1* | 51.4* | 8.6
COc1ccc(CNc2ncnc3cc(OC)c(OC)cc23)cc1OC | 7.2 | 5.1 | -15.9 | 11.5 | 9.8 | .
SMILES | IEC-6 cytotox | Ba/F3 V617F tox | KLF5 inh | APP transl inh | BaF3 parental | IEC-6 tox confirm
CN[C@@H]1CC[C@H](c2ccc(Cl)c(Cl)c2)c2ccccc21 | . | . | -16.1 | . | . | .
COc1ccc(-c2nc(C)ncc2-c2csc(C)n2)c(O)c1 | -3.6 | -1.5 | -24.5 | 14.6 | 4.8 | .
CC(OC(=O)c1cccnc1)C(=O)NCc1ccc2c(c1)OCO2 (stereo unspecified) | -0.7 | 3.4 | -0.6 | -8.1 | 8.6 | .
O=C(Nc1cccc2ccccc12)c1ccc([N+](=O)[O-])o1 | 95.7* | . | -34.4 | . | . | 22.1*
CCOc1ccc2[nH]c3nc(SCC(=O)OC(C)C)nnc3c2c1 | -2.9 | . | -40.8 | . | . | .
O=C(COC(=O)c1cc(-c2ccc(F)cc2)nc2ccccc12)NCC1CCCO1 (stereo unspecified) | 2.2 | 2.2 | 7.7 | -18.4 | 11.3 | .
CC(C)C(=O)N1CCN(c2ccc(NC(=O)c3ccc([N+](=O)[O-])o3)cc2)CC1 | 23.9* | 67.4* | 8.7 | 57.3* | 33.1* | 14.3
CCOC(=O)c1sc(NC(=O)CCc2ccccc2)nc1C | 54.2* | . | 45.6 | . | . | 22.5*
COc1ccccc1C(=O)Nc1nc2ccc(S(C)(=O)=O)cc2s1 | -6.3 | 1.3 | -74.8 | -21.8 | 3.5 | .
C/C(=N/NC(=O)c1ccc(Br)o1)c1cccc(NC(=O)c2ccc(F)cc2)c1 | -4.2 | . | -45.7 | . | . | .
NS(=O)(=O)c1ccc(CCNC(=O)CCCOc2ccccc2)cc1 | -5.6 | 0.2 | -1.1 | 0.7 | 4.0 | .
CCC(CC)c1nnc(NC(=O)c2ccc3ccccc3n2)s1 | 35.0* | -2.6 | 2.3 | -95.5 | 3.8 | 2.7
CCOC(=O)c1[nH]c(C)c(C(=O)N2CCN(c3ccccc3)CC2)c1C | -1.4 | 7.6 | -29.1 | 19.7 | 6.0 | .
Nc1ccc2nc(-c3ccc(Cl)cc3)[nH]c2c1 | . | . | . | -60.6 | . | .
CN(C)CCCN1C(=O)c2cccc3c([N+](=O)[O-])ccc(c23)C1=O | 38.8* | 94.9* | 10.2 | 79.7* | 79.0* | 26.9*
COCCCNC(=S)NNC(=S)NCCCOC | 22.4* | 7.4 | -17.2 | . | -4.9 | 5.7
C/C(=N/NC(=O)c1nnn(-c2nonc2N)c1COc1ccccc1)c1ccccc1 | 1.4 | . | -43.0 | . | . | .
CCCCC(=O)Nc1ccc(C(=O)OC2CCCCC2)cc1 | 24.4* | 3.2 | -29.6 | -13.0 | 10.4 | 17.9
CC(C)C(=O)Nc1ccc(-c2nc3ncccc3o2)cc1 | 8.6 | . | -52.5 | . | . | .
Cc1ccc2nsnc2c1NC(=O)c1ccc([N+](=O)[O-])o1 | 96.2* | . | 6.2 | . | . | 28.3*
CCn1c(SCC(=O)NC2CCCCC2)nc2c(c1=O)SCC2 | -1.5 | . | 3.4 | . | . | .
CNC(=O)/C(C#N)=C1\SC(Cc2ccc(F)cc2)C(=O)N1c1ccccc1C (stereo unspecified) | 7.3 | 2.6 | -14.2 | . | -2.2 | .
COc1cccc(NC(=O)N2CCCC2C(=O)NC23CC4CC(CC(C4)C2)C3)c1 (stereo unspecified) | 6.1 | . | 2.9 | . | . | .
CCNc1nc2c(c(=O)n(C)c(=O)n2C)n1Cc1ccc(Cl)cc1 | -2.6 | . | 1.3 | . | . | .
COc1cccc(OC)c1C(=O)Nc1ccccc1N1CCCCC1 | 26.0* | . | 2.9 | . | . | 1.8
COc1ccc(C(=O)N/N=C/c2c[nH]c3ccccc23)cc1 | 0.8 | . | -43.1 | . | . | .
Cc1ccc(S(=O)(=O)N2CCN(C(=O)c3ccc(Br)o3)CC2)c(C)c1 | -4.8 | . | 5.7 | . | . | .
O=C1CCCN1c1ccc(S(=O)(=O)NCCOc2ccccc2)cc1 | 1.4 | 1.9 | -9.2 | 3.2 | 4.6 | .
O=C(Nc1ccc(F)cc1)c1nc(S(=O)(=O)Cc2ccccc2)ncc1Cl | 90.7* | . | 17.9 | . | . | 11.8
O=C(CN1CCN(C/C=C/c2ccccc2)CC1)NC(=O)NC1CCCCC1 | -0.5 | -1.9 | -19.1 | -10.4 | 3.9 | .
